{"source": "ChEMBL document CHEMBL3433997", "about": "“St. Jude Leishmania screening dataset” (2016)"}
{"biological_target": "Glucose transporter (Leishmania mexicana) (UniProt O61059)", "assay": "ST_JUDE_LEISH: Cytotoxicity at 2uM final concentration against transgenic Leishmania Mexicana promastigotes LmGT2 that are glucose transport deficient and complemented with the L. Mexicana glucose transporter 2. Activity is measured by DNA content using SYBR green in vitro", "assay_type": "functional", "units": {"inhibition": "%"}}
{"smiles": "Cc1ccc(-c2nc(N3CCN(C(=O)c4ccco4)CC3)c3ccc(Cl)cc3n2)cc1", "inhibition": 2.34}
{"smiles": "O=C(/C=C/c1ccc(Cl)c(Cl)c1)NCCCCCN1CCCC(C(=O)Nc2cccc(Cl)c2)C1", "note": "(stereo not given)", "inhibition": 1.07}
{"smiles": "Cc1cc(Nc2ccc3ccccc3c2)n2ncnc2n1", "inhibition": -1.18}
{"smiles": "CCCc1c(C(=O)Nc2ccc3c(c2)CCN(C2CCC2)CC3)cnn1-c1ccc(Cl)cc1", "inhibition": 2.6}
{"smiles": "COc1cc2ncnc(Nc3ccc4nc(-c5ccccc5)[nH]c4c3)c2cc1OC", "inhibition": 2}
{"smiles": "N#Cc1ccccc1C(=O)N(Cc1cncn1Cc1cccc(F)c1)CC1CC1", "inhibition": 8.88}
{"smiles": "c1cc(-c2ccc(CNCCCN3CCOCC3)cc2)cc(-c2nc3ccccc3[nH]2)c1", "inhibition": 2.29}
{"smiles": "O=C(N[C@H]1CCN(Cc2ccc(OC3CCN(Cc4ccccc4)CC3)c(Br)c2)C1)c1ccc(Cl)c(Cl)c1", "inhibition": 0.77}
{"smiles": "NC1CCCN(Cc2cccc(-c3ccc(-c4nc5ccccc5[nH]4)cc3)c2)C1", "note": "(stereo not given)", "inhibition": 8.63}
{"smiles": "Cc1cc(N[C@@H](CC(C)C)C(=O)NCc2cccs2)nc(NCCc2ccc(F)cc2)n1", "inhibition": 0.13}
{"smiles": "N#Cc1ccc2c(c1)CCN(CCC1CCC(NC(=O)/C=C/c3ccc4[nH]ccc4c3)CC1)CC2", "note": "(stereo not given)", "inhibition": 0.13}
{"smiles": "COc1ccc(F)cc1-c1ccc(C(=O)N2CCCN(c3ccc(C#N)cn3)CC2)cc1", "inhibition": -5.82}
{"smiles": "COc1cccc(OCC2CCCN(CCCCNC(=O)c3ccc(NC(=O)c4ccc(Cl)cc4)cc3)C2)c1", "note": "(stereo not given)", "inhibition": -1.92}
{"smiles": "CC(Oc1ccc(NC(=O)c2cccs2)cc1)C(=O)c1ccc(Cl)cc1", "note": "(stereo not given)", "inhibition": 7.25}
{"smiles": "COc1ccc(CN2CCN(C(=O)c3cccs3)CC2)c(O)c1", "inhibition": 8.97}
